Measured values from PubChem BioAssay AID1259398 (Fisher Drug Discovery Resource Center, 2018).
Where “and” joins values, the source holds several entries; their conditions need not be identical. Identical values can stand only once. Among all 290,000 compounds or so, about 230 (0.079%) were called active. The full list was thinned out, with actives kept by preference. Unmarked numbers belong to inactive results. No stated cut-off is given here; in the data, active means inhibition above about 40%; inactive means the rest.

Target: Cyclic GMP-AMP synthase (Homo sapiens) (UniProt Q8N884)
Sequence (Q8N884 whole entry, looked up): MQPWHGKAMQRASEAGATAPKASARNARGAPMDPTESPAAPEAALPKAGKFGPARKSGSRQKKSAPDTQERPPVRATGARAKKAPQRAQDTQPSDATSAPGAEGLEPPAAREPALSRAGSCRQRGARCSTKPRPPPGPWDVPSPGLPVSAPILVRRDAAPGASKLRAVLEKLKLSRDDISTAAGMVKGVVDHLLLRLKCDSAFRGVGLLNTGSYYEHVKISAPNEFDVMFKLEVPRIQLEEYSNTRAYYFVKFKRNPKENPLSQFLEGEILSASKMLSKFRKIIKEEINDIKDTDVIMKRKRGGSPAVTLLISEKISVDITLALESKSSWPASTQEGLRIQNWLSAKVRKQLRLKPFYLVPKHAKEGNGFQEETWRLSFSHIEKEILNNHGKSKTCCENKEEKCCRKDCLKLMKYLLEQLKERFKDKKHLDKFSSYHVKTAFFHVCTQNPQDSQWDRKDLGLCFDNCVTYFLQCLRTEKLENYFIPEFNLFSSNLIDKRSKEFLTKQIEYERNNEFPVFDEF
Experiment: Biochemical Kinase-Glo luminescence primary assay, human cyclic GMP-AMP synthase inhibition (AID 1259398);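 further: 0% = vehicle reaction and 100% = reaction without DNA for no activity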
Details: recombinant h-cGAS, ATP depletion, at 12.5 µM, stronger effect = higher value

| SMILES | inhibition |
| --- | --- |
| CN(CCCOc1ccccc1Cl)C(=O)C1(N)CC1 | -6.84% |
| CCOC(=O)C1(C)CCCN1C(=O)c1cc(C)on1 (configuration not stated) | -5.23% |
| Cc1ccsc1C(=O)N1CCCC(CNC(=O)c2ccc(-c3ccccc3)cc2)C1 (configuration not stated) | -7.02% and -6.34% |
| CCOC(=O)c1cc(-c2ccccc2)sc1NC(=O)CC1CCCC1 | -6.75% |
| CC(C)C(=O)N1CCC1(C)C(=O)Nc1ccccn1 (configuration not stated) | -6.44% |
| COc1cc(C(=O)Nc2oc3ccccc3c(=O)c2-c2ccccc2)cc(OC)c1OC | -4.49% |
| CC(=O)CC1(O)C(=O)Nc2ccc(I)cc21 (configuration not stated) | 2.23% |
| CC(Nc1nc2c(c(=O)[nH]c(=O)n2C)n1Cc1ccccc1)c1ccccc1 (configuration not stated) | 2.23% |
| CCc1ccc(C2C(C#N)C(=N)SC(=N)C2C#N)cc1 (configuration not stated) | -0.735% |
| COC[C@@H]1CCCN1C(=O)c1ccc(-n2nc(-c3cccc(Cl)c3)cc2N)cc1 | 2.07% |
| O=C(Nc1nnc(-c2ccc(Cl)cc2)s1)C1CCCN1S(=O)(=O)c1ccc(F)cc1 (configuration not stated) | -2.72% |
| CCN1C(=O)N(Cc2cccc(OC)c2)C(=O)C12CCN(Cc1cn[nH]c1-c1ccc(F)cc1)CC2 | 11% |
| CC(=O)Nc1ccccc1N1C(=O)c2ccc(-c3nc4ccccc4c(=O)o3)cc2C1=O | 0.929% |
| CC(Cn1cncn1)NC(=O)C1CCN(C)C(=O)C1 (configuration not stated) | -9.85% |
| CC(=O)N1CCN(C(=O)COC(=O)c2ccc3ccccc3c2O)CC1 | -3.7% |
| CCOc1cc(Br)cc(/C=N\Nc2nc(N3CCCCC3)nc(N3CCCCC3)n2)c1O | -5.11% |
| Cc1cc(C(=O)O)ccc1S(=O)(=O)N(C)c1cc(F)ccc1F | -8.29% |
| Cc1ccc(C)c(C(C)NC(=O)c2ccccc2-c2nn[nH]n2)c1 (configuration not stated) | -2.34% |
| O=C(NCc1n[nH]c(=S)n1C1CC1)c1noc2c1CCCC2 | -5.91% |

| SMILES | inhibition |
| --- | --- |
| Cc1cc(Nc2ccc3c(n2)C(=O)N(CC(=O)NCCCn2ccnc2)C3)n(C)n1 | -11.5% |
| CCC(CO)N(Cc1ccc(F)cc1)Cc1c(C)nn(C)c1Cl (configuration not stated) | -10.3% |
| O=C(NC(Cc1ccccc1)C(=O)Nc1nnc(-c2cccc(Cl)c2)s1)c1cccc(C(F)(F)F)c1 (configuration not stated) | -8.87% |
| C=CCCC(O)CN(Cc1c(CC)nn(-c2ccccc2)c1Oc1cccc(OC)c1)CC1CC1 (configuration not stated) | -5.62% |
| CCOC(=O)C1CCCN(Cn2c(=O)c3ccccc3n3nc(C)cc23)C1 (configuration not stated) | -0.416% |
| CC1CC(=O)C2C=Nc3ccccc3N=C2C1 (configuration not stated) | -2.79% |
| CCCc1nnc2sc(Cc3csc(C)n3)nn12 | -7.66% |
| O=C(NC1CCN(c2ccccc2C(=O)NCc2cccc(C(F)(F)F)c2)CC1)c1ccccc1F | -3.47% |
| Cc1ccccc1N(CCCN1C(=O)c2cccc3cccc(c23)C1=O)C(=O)c1ccc([N+](=O)[O-])cc1 | -1.77% |
| Clc1ccccc1Cn1ncc2c(N3CCN(CCOc4cccc5ccccc45)CC3)ncnc21 | -10.9% |
| C=CCN(Cc1ccccc1OC)C(=O)c1ccc(NC(C)=O)cc1 | 0.115% |
| NS(=O)(=O)c1ccc(CNc2ccc3ncc(-c4ccc(Oc5ccccc5)cc4)n3n2)cc1 | -8.75% |
| CC(NCc1ccccc1Cn1cccn1)C(=O)NC1CCCC1 (configuration not stated) | -4.67% |
| Cc1csc(=O)n1CCC(=O)Nc1ccc(S(=O)(=O)N(C)C(C)C)cc1 | 7.25% |
| COCc1c(Br)c(C)nc(OCC(=O)N/N=C\c2cc(I)c(OCc3ccccc3Cl)c(OC)c2)c1C#N | -3.7% |
| O=C(NC1CCC1)c1ccc(-c2cc(-c3cccc(C(F)(F)F)c3)n[nH]2)cc1 | -8.56% |
| CCCCCN(CC(=O)N(CCCC)Cc1cccn1Cc1ccc(Br)cc1)C(=O)c1ccc2c(c1)OCO2 | -1.37% |
| Cc1noc(C)c1S(=O)(=O)N1CCCC1c1ccccn1 (configuration not stated) | -4.73% |
| COCc1nnc2sc(Cc3ccc4c(c3)CCCC4)nn12 | 45.2% (active) |

| SMILES | inhibition |
| --- | --- |
| Cc1ccc(S(=O)(=O)Oc2c(CO)cc(C)cc2CO)cc1 | -8.05% |
| Cc1cccc(Cn2cccc2CN(Cc2ccc(F)cc2)C2CCCCC2)c1 | -1.66% |
| N#CC1C(=N)SC(=N)C(C#N)C1c1cccc(O)c1 (configuration not stated) | 65.3% (active) |
| Nc1cc(-c2cccc(Cl)c2)nn1-c1ccc(C(=O)N2CCOCC2)cc1 | -3.59% |
| Cc1c(C(=O)N2CCC(Cc3ccccc3)CC2)cnc2c(-c3cccc(C(F)(F)F)c3)cnn12 | -4.43% |
| CS(=O)(=O)N1CCC(C(=O)NCc2cc(-c3ccc4c(c3)OCCO4)on2)CC1 | -5.92% |
| Cc1cc(C(=O)N2CCC(N(C)C)C2)ccc1NC(=O)c1ccco1 (configuration not stated) | -11.4% |
| CC[N+](C)(CC)CCC[n+]1c(-c2ccccc2)c2cc(N)ccc2c2ccc(N)cc21 | 57.3% (active) |
| O=c1c(O)c(Br)ccc2c(Br)c(O)c(O)c(O)c12 | 70.1% (active) |
| O=C(C=Cc1ccc(Br)o1)NC1CCCCCC1 | -5.99% |
| O=S1(=O)N=C(Nc2ccccc2Cl)c2ccccc21 | -4.92% |
| O=C(CCCOc1cccc(Cl)c1Cl)N1CCN(C2CCOC2)CC1 (configuration not stated) | -4.45% |
| CN1C(=O)[C@]2(C)[C@H](c3ccccc31)[C@@H](C(N)=O)CN2C(=O)CC(C)(C)C | -2.6% |
| O=C(O)CSc1nnc(CCc2ccccc2)n1-c1cccnc1 | -3.94% |
| O=C(Nc1ccc(F)cc1)c1csc(CSc2nnc(Cc3ccccc3)n2-c2cccc(Cl)c2)n1 | 5.96% |
| Cc1ccc(OC(C)C(=O)N(C)C2CCS(=O)(=O)C2)c(Br)c1 (configuration not stated) | -12.8% and -9.58% |
| c1ccc(Cc2nn3c(Cn4cnc5ccccc54)nnc3s2)cc1 | -1.85% |
| COc1ccc(NS(=O)(=O)c2cc(C(=O)Nc3ccc(C)cc3)ccc2C)cc1 | -2.65% |
| Cn1cc(CN2CCN(c3ccc(Cl)cn3)CC2)c(-c2ccc3c(c2)OCCO3)n1 | -7.9% |
